Laboratory results taken from PubChem BioAssay AID1159580 (chemical genetic matrix, 2015).
In all, about 5,500 compounds went through this assay and about 2,000 (36%) were called active. About 18% were inconclusive and are not listed. No stated cut-off is given here; in the data, active means normalized growth mostly below about 0.91 (no sharp cut-off); inconclusive means no clear call, values can overlap the other calls; inactive means mostly above about 0.92. The list shows a part of the results.

Test: chemical genetic growth profiling, strain panel (AID 1159580);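 further: tested at 20 µM; growth read once vehicle control cultures reached saturation at 30 °C; 1 = growth at the plate median or of vehicle wells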
Conditions: S. cerevisiae deletion strains, growth OD
[1] = locus YDL101C, strain DUN1, stronger effect = lower value
[2] = locus YHR030C, strain SLT2, stronger effect = lower value
[3] = locus YAL013W, strain DEP1, stronger effect = lower value
[4] = locus YBR229C, strain ROT2, stronger effect = lower value
[5] = locus YDL134C, strain PPH21, stronger effect = lower value
[6] = locus YDR150W, strain NUM1, stronger effect = lower value
[7] = locus YEL061C, strain CIN8, stronger effect = lower value
[8] = locus YGR078C, strain PAC10, stronger effect = lower value
[9] = locus YHR087W, strain rtc3, stronger effect = lower value
[10] = locus YJR075W, strain HOC1, stronger effect = lower value
[11] = locus YLR039C, strain RIC1, stronger effect = lower value
[12] = locus YLR058C, strain SHM2 (second series), stronger effect = lower value
[13] = locus YLR085C, strain ARP6, stronger effect = lower value
[14] = locus YLR262C, strain YPT6, stronger effect = lower value
[15] = locus YML094W, strain GIM5, stronger effect = lower value
[16] = locus YMR219W, strain ESC1, stronger effect = lower value
[17] = locus YMR263W, strain SAP30, stronger effect = lower value
[18] = locus YMR307W, strain GAS1, stronger effect = lower value
[19] = locus YNL153C, strain GIM3, stronger effect = lower value
[20] = locus YNL298W, strain CLA4 (second series), stronger effect = lower value
[21] = locus YNL322C, strain KRE1, stronger effect = lower value
[22] = locus YNR030W, strain Alg12, stronger effect = lower value
[23] = locus YPL055C, strain LGE1, stronger effect = lower value
[24] = locus YPL241C, strain CIN2, stronger effect = lower value
[25] = locus YPR135W, strain CTF4, stronger effect = lower value

Measured: normalized growth

CCc1ccn2cc(Nc3ccccc3Cl)nc2c1
inactive: locus YAR019C, strain CDC15, stronger effect = lower value 0.983 | locus YBL105C, strain PKC1, stronger effect = lower value 0.976 | locus YBR135W, strain CKS1, stronger effect = lower value 0.98 | locus YBR136W, strain MEC1, stronger effect = lower value 0.968 | locus YBR160W, strain CDC28, stronger effect = lower value 0.971 | locus YDL017W, strain CDC7, stronger effect = lower value 0.974 | locus YDL028C, strain MPS1, stronger effect = lower value 0.98 | [1] 0.982 | locus YDL108W, strain KIN28, stronger effect = lower value 0.976 | locus YDL132W, strain cdc53, stronger effect = lower value 0.985 | locus YDL214C, strain PRR2, stronger effect = lower value 0.945 | locus YDR052C, strain DBF4, stronger effect = lower value 0.993 | locus YDR054C, strain cdc34, stronger effect = lower value 0.959 | locus YDR226W, strain ADK1, stronger effect = lower value 0.985 | locus YDR477W, strain SNF1, stronger effect = lower value 0.947 | locus YER123W, strain YCK3, stronger effect = lower value 0.898 | locus YER133W, strain GLC7, stronger effect = lower value 0.947 | locus YFL009W, strain cdc4, stronger effect = lower value 0.983 | locus YFL029C, strain CAK1, stronger effect = lower value 0.98 | locus YFR003C, strain YPI1, stronger effect = lower value 0.973 | locus YFR019W, strain FAB1, stronger effect = lower value 0.948 | locus YFR028C, strain CDC14, stronger effect = lower value 0.978 | locus YGR040W, strain KSS1, stronger effect = lower value 0.91 | locus YGR052W, strain FMP48, stronger effect = lower value 1.01 | locus YGR092W, strain DBF2, stronger effect = lower value 0.898 | [2] 0.965 | locus YHR079C, strain IRE1, stronger effect = lower value 0.96 | locus YHR082C, strain KSP1, stronger effect = lower value 0.998 | locus YHR205W, strain SCH9, stronger effect = lower value 0.959 | locus YIL147C, strain SLN1, stronger effect = lower value 0.973 | locus YJL095W, strain BCK1, stronger effect = lower value 0.96 | locus YJL128C, strain PBS2, stronger effect = lower value 0.967 | locus YJL157C, strain FAR1, stronger effect = lower value 0.906 | locus YJR016C, strain ILV3, stronger effect = lower value 0.987 | locus YJR066W, strain TOR1 (second series), stronger effect = lower value 0.895 | locus YJR066W, strain TOR1, stronger effect = lower value 0.973 | locus YKL048C, strain ELM1, stronger effect = lower value 0.984 | locus YKL067W, strain YNK1, stronger effect = lower value 0.962 | locus YKL101W, strain HSL1, stronger effect = lower value 0.949 | locus YKL193C, strain SDS22, stronger effect = lower value 0.979 | locus YKL203C, strain TOR2, stronger effect = lower value 0.973 | locus YLR113W, strain HOG1, stronger effect = lower value 0.916 | locus YLR133W, strain CKI1, stronger effect = lower value 0.928 | locus YLR403W, strain SFP1, stronger effect = lower value 0.886 | locus YML070W, strain DAK1, stronger effect = lower value 0.917 | locus YMR001C, strain CDC5, stronger effect = lower value 0.978 | locus YMR205C, strain PFK2 (second series), stronger effect = lower value 0.966 | locus YMR277W, strain FCP1, stronger effect = lower value 0.981 | locus YNL006W, strain LST8, stronger effect = lower value 0.997 | locus YNL020C, strain ARK1, stronger effect = lower value 0.94 | locus YNL161W, strain CBK1, stronger effect = lower value 0.98 | locus YNL183C, strain NPR1, stronger effect = lower value 0.973 | locus YNL207W, strain RIO2, stronger effect = lower value 0.972 | locus YNL222W, strain SSU72, stronger effect = lower value 0.973 | locus YNL307C, strain MCK1 (second series), stronger effect = lower value 0.917 | locus YOL078W, strain AVO1, stronger effect = lower value 0.981 | locus YOL136C, strain PFK27, stronger effect = lower value 0.926 | locus YOR061W, strain CKA2, stronger effect = lower value 0.963 | locus YOR119C, strain RIO1, stronger effect = lower value 0.985 | locus YOR231W, strain MKK1, stronger effect = lower value 0.905 | locus YOR329C, strain SCD5, stronger effect = lower value 0.972 | locus YPL031C, strain PHO85, stronger effect = lower value 0.911 | locus YPL153C, strain RAD53, stronger effect = lower value 0.912 | locus YPL204W, strain HRR25, stronger effect = lower value 0.921 | locus YPL209C, strain IPL1, stronger effect = lower value 0.976 | locus YPL256C, strain CLN2, stronger effect = lower value 0.917 | locus YPR025C, strain CCL1, stronger effect = lower value 0.983 | locus YPR106W, strain ISR1, stronger effect = lower value 0.971 | locus YPR111W, strain DBF20, stronger effect = lower value 0.97 | strain NNK1, stronger effect = lower value 0.981 | strain TSCII, stronger effect = lower value 0.983

O=C1CCC(c2cccs2)=NN1
inactive: [3] 0.979 | [4] 1 | [1] 0.974 | [5] 1 | [6] 0.986 | [7] 0.987 | [8] 0.99 | [2] 1.03 | [9] 0.999 | locus YJR043C, strain POL32, stronger effect = lower value 1 | [10] 1.01 | [11] 0.993 | [12] 1 | [13] 0.998 | [14] 1.02 | [15] 1 | [16] 0.997 | [17] 1.03 | [18] 1.09 | [19] 0.998 | [20] 1.01 | [21] 0.985 | [22] 1 | locus YOL006C, strain TOP1, stronger effect = lower value 0.99 | [23] 1.01 | [24] 1.05 | [25] 0.901

CC(=O)c1ccc(-c2cccs2)s1
active: [2] 0.58 | [11] 0.777 | [13] 0.606 | [19] 0.878
inactive: [3] 0.95 | [4] 0.963 | [1] 0.944 | [5] 0.999 | [6] 0.953 | [7] 0.939 | [8] 0.989 | [9] 0.992 | locus YJL187C, strain SWE1, stronger effect = lower value 0.978 | [10] 0.995 | [12] 0.972 | [14] 0.855 | [15] 0.887 | [16] 0.981 | [17] 1 | [18] 0.95 | locus YNL128W, strain TEP1, stronger effect = lower value 0.98 | [20] 0.901 | [21] 0.985 | [22] 0.966 | [23] 0.9 | [24] 0.869 | [25] 0.69
